# Calls of active or inactive are those of the source. Unless noted, the rule behind the calls is not given here.
# Key:
# [1] = test system: Wnt5a (protein binding on small-molecule microarray); experiment: small molecules binding Wnt5a protein – biophysical, small-molecule microarray, 635/667 nm fluorescence, primary screen (AID 1142); conditions: 635 nm fluorescence, higher = more signal;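 note: fluorescence read at 667 nm with signal to noise per printed feature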
# [2] = ATP-based viability of Huh7 replicon cells – cell-based, CellTiter-Glo luminescence, basal, 48 h, cytotoxicity control for HCV replication inhibitor project, primary screen (AID 1143); conditions: higher = more signal, called active from +8 up or from −8 down;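 note: Huh7 hepatoma cells carrying a hepatitis C replication reporter with no stimulus; test concentration not given here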
# [3] = Pseudomonas biofilm growth suppression – PAO1 strain, BacTiter-Glo luminescence, LB-PBS, primary screen (AID 1144); conditions: P. aeruginosa PAO1 biofilm, 12 h, higher = more signal
# [4] = basal CRE-LacZ reporter activity in PC12 – cell-based, unstimulated, primary screen (AID 1145); conditions: no forskolin, luminescence, 4.5 h, higher = more signal, called active from +8 up or from −8 down
# [5] = forskolin-driven CRE-LacZ activity in PC12 – cell-based, CRE-LacZ reporter, forskolin-stimulated, primary screen (AID 1146); conditions: luminescence, 4.5 h, higher = more signal, called active from +8 up or from −8 down;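 note: PC12 cells with 6xCRE LacZ reporter stimulated by forskolin 10 µM; beta-galactosidase reporter signal reflecting CREB driven transcription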
# [6] = target: Streptavidin (Streptomyces avidinii) (UniProt P22629); experiment: compounds binding control protein streptavidin – biophysical, small-molecule microarray, 635/667 nm fluorescence, artefact control for SMM compound annotation, primary screen (AID 1147); conditions: higher = more signal;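 note: signal reflects streptavidin binding to arrayed compounds as a control protein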
# [7] = probe aInhba binding on compound microarray – biochemical, small-molecule microarray, 635/667 nm fluorescence, primary screen (AID 1148); conditions: higher = more signal;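 note: score merges 667nm spot fluorescence with signal-to-noise for antibody binding to printed compounds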
# [8] = target: Torsin-1A (Homo sapiens) (UniProt O14656); experiment: TOR1A wild-type binding on microarray – cell lysate, small-molecule microarray, lysate, 635/667 nm, primary screen (AID 1149); conditions: COS7 hTOR1A-WT lysate, 635 nm fluorescence, higher = more signal
# [9] = target: Torsin-1A (Homo sapiens) (UniProt O14656); experiment: torsin A mutant lysate binding on microarrays – cell lysate, small-molecule microarray, COS7 lysate, 635/667 nm fluorescence, primary screen (AID 1150); conditions: COS7 hTOR1A mutant lysate, 635 nm fluorescence, higher = more signal;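 note: score pools 667 nm emission and signal to noise measuring lysate protein binding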
# [10] = test system: Sonic hedgehog protein (Shh); experiment: Sonic hedgehog microarray binding compounds – biochemical, small-molecule microarray, 635/667 nm fluorescence, primary screen (AID 1151); conditions: 635 nm fluorescence, higher = more signal;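 note: Shh protein binding to compounds spotted on small-molecule microarray slides; score combines spot fluorescence intensity with signal-to-noise across triplicate slides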
# [11] = optical density shifts of acrAB sulA E. coli – strain DRC41, OD650, 48 h, E. coli filamentation inducer project, primary screen (AID 1152); conditions: higher = more signal, called active from +8 up or from −8 down;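 note: E. coli MC1000 strain DRC41 lacking acrAB efflux pump and sulA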
# [12] = probe aLefty1 binding on compound microarray – biochemical, small-molecule microarray, 635/667 nm fluorescence, primary screen (AID 1153); conditions: higher = more signal;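 note: score merges spot fluorescence with signal-to-noise ratio from the scanned slide images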
# [13] = plasmodial surface anion channel blockers, osmotic lysis – cell-based, P. falciparum Indochina, OD700, 1 h, primary screen (AID 1154); conditions: P. falciparum Indochina infected RBC osmotic lysis, higher = more signal, called active from +8 up or from −8 down
# [14] = plasmodial surface anion channel blockers, osmotic lysis – cell-based, P. falciparum Indochina, OD700, 2 h, primary screen (AID 1155);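 note: lysis reports solute entry through the parasite surface anion channel PSAC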; conditions: P. falciparum Indochina infected erythrocytes, higher = more signal, called active from +8 up or from −8 down
# [15] = changes in parasitized red cell lysis, either direction – P. falciparum Indochina, OD700, 3 h, PSAC antagonist project, primary screen (AID 1156); conditions: P. falciparum-infected erythrocytes, osmotic lysis, higher = more signal, called active from +8 up or from −8 down
# [16] = plasmodial surface anion channel blockers, osmotic lysis – cell-based, P. falciparum Indochina, OD700, 18 h, primary screen (AID 1157); conditions: P. falciparum Indochina infected erythrocytes, osmotic lysis OD700, 18 h; higher = more signal, called active from +8 up or from −8 down
# [17] = S6 kinase pathway phospho-S6 level changes – cell-based, A549, cytoblot, luminescence, serum-stimulated, primary screen (AID 1158); conditions: 5 h, higher = more signal;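 note: serum-stimulated A549 lung adenocarcinoma cells; signal is phosphorylated S6 detected by cytoblot immunostaining with HRP secondary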
# [18] = target: NADPH oxidase 2 (Homo sapiens) (UniProt P04839); experiment: compounds shifting NOX2 Amplex Red fluorescence – cell-based, HEK293-NOX2, PMA-stimulated, NOX inhibitor project, primary screen (AID 1159); conditions: 45 min, higher = more signal, called active from +8 up or from −8 down; note: test concentration not given here
# [19] = target: NADPH oxidase 4 (Homo sapiens) (UniProt Q9NPH5); experiment: compounds shifting NOX4 Amplex Red fluorescence – cell-based, HEK293-NOX4, tetracycline-induced, NOX inhibitor project, primary screen (AID 1160); conditions: HEK293-NOX4, Amplex Red H2O2 fluorescence, 45 min; higher = more signal, called active from +8 up or from −8 down
# [20] = target: NADPH oxidase 5 (Homo sapiens) (UniProt Q96PH1); experiment: compounds shifting NOX5 Amplex Red fluorescence – cell-based, HEK293-NOX5, NOX inhibitor project, primary screen (AID 1161); conditions: HEK293-NOX5, ionomycin, 45 min, higher = more signal
# Sequence of NADPH oxidase 5 (Homo sapiens) (Q96PH1 whole entry, looked up): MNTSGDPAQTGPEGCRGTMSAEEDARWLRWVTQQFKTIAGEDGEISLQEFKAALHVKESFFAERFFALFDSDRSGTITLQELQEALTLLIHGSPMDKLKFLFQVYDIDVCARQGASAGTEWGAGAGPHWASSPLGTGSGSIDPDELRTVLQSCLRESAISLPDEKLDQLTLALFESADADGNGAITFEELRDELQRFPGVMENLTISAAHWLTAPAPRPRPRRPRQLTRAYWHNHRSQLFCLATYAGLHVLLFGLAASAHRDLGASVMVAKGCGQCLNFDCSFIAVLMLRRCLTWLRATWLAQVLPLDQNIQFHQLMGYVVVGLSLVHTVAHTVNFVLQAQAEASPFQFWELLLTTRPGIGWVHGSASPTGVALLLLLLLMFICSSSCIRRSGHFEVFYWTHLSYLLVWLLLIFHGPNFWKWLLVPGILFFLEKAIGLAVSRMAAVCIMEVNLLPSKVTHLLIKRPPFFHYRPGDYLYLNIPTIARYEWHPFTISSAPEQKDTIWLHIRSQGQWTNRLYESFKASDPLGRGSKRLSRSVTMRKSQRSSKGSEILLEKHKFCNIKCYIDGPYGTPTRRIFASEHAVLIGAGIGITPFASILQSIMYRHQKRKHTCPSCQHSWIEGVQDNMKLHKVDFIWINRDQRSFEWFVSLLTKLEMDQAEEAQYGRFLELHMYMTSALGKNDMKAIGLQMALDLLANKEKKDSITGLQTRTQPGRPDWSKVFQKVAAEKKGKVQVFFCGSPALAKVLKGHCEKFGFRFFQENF
# Sequence of Torsin-1A (Homo sapiens) (O14656 whole entry, looked up): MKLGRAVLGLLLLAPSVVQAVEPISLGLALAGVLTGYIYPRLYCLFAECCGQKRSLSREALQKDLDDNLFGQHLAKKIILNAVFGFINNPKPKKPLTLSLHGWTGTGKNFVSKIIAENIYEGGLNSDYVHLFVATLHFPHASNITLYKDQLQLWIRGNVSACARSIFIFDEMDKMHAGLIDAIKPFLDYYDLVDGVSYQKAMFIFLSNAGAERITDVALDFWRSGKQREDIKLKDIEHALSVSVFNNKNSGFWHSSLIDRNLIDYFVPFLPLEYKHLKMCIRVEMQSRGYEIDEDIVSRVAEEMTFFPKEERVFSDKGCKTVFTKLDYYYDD
# Sequence of NADPH oxidase 4 (Homo sapiens) (Q9NPH5 whole entry, looked up): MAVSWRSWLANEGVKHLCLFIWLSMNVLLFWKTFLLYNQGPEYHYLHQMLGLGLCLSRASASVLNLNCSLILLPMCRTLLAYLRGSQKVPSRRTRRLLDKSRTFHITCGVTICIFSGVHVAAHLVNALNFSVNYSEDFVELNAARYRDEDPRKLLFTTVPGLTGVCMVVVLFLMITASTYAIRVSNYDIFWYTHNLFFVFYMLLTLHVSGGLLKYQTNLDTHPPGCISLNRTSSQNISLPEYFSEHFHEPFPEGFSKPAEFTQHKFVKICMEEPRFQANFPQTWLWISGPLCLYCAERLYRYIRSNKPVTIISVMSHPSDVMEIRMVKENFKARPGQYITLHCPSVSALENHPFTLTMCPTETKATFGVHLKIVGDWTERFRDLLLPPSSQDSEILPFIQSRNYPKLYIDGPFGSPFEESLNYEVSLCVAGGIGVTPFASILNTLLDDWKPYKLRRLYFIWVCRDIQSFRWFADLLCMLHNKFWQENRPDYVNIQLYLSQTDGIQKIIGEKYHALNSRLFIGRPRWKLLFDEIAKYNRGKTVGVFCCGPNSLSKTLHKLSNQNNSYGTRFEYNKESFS
# Sequence of NADPH oxidase 2 (Homo sapiens) (P04839 whole entry, looked up): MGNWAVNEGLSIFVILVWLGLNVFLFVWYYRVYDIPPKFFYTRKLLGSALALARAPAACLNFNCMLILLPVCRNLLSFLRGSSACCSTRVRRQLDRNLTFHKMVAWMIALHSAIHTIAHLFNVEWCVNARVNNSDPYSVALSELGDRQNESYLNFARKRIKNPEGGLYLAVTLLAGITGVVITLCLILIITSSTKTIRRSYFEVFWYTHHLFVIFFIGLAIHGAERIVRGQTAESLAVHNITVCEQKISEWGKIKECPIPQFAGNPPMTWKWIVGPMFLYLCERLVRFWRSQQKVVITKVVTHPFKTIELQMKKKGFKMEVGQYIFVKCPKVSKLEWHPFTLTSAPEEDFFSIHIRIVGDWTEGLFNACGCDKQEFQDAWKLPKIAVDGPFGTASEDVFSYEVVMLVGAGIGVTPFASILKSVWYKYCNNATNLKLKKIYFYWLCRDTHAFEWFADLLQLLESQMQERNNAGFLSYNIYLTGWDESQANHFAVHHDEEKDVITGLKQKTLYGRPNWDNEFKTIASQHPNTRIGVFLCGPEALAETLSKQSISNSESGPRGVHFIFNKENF
# Sequence of Streptavidin (Streptomyces avidinii) (P22629 whole entry, looked up): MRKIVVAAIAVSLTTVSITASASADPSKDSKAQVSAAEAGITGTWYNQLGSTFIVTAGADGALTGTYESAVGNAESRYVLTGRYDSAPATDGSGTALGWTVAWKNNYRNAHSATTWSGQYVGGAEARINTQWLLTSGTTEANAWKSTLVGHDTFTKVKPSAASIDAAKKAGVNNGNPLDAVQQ
Structure (SMILES),composite z-score [1],z-score [2],z-score [3],z-score [4],z-score [5],composite z-score [6],composite z-score [7],composite z-score [8],composite z-score [9],composite z-score [10],z-score [11],composite z-score [12],z-score [13],z-score [14],z-score [15],z-score [16],z-score [17],z-score [18],z-score [19],z-score [20]
COc1cc(NN2C(C(O)c3ccc(I)cc3)C=CC3C(=O)N(c4ccccc4)C(=O)C32)cc(OC)c1OC (stereo not given),0.378,-3.44 (inactive),-1.28 (inactive),-0.136 (inactive),0.0938 (inactive),0.901,0.233,0.544,0.743,0.325,-0.877 (inactive),0.365,2.08 (inactive),0.477 (inactive),0.481 (inactive),-0.497 (inactive),1.52,-3.15 (inactive),-4.09 (inactive),-6.01
Cc1cccc([C@H]2C[C@H]3C(Br)=C[C@@H]2C(=O)[C@]32CO2)c1,-0.258,-0.687 (inactive),0.185 (inactive),0.854 (inactive),2.63 (inactive),-0.221,-0.239,0.397,-1.21,-0.198,-0.227 (inactive),-0.147,0.969 (inactive),0.323 (inactive),0.463 (inactive),0.06 (inactive),0.209,0.7 (inactive),-0.00866 (inactive),-0.854
CC(C)(C)OC(=O)CC[C@]12N=C(c3ccc(OCCCO)cc3)O[C@H]1c1ccccc1N(Cc1ccccc1)C2=O,0.154,-3.76 (inactive),1.18 (inactive),0.951 (inactive),-0.746 (inactive),-0.12,0.225,0.553,1.63,1.12,0.617 (inactive),0.848,27 (active),28.2 (active),4.42 (inactive),2.09 (inactive),0.34,3.89 (inactive),0.102 (inactive),-1.71
C=C(CCCC)C(=O)CC[C@H](OC(C)=O)c1ccc(OCCO)cc1,-0.624,-7.16 (inactive),-1.17 (inactive),5.09 (inactive),-0.361 (inactive),0.519,-0.308,-0.822,-0.514,-0.0938,2.2 (inactive),-0.316,11.3 (active),0.316 (inactive),1.61 (inactive),-0.623 (inactive),2,-3.16 (inactive),-1.5 (inactive),-3.11
C=C[C@@H](C)[C@@H](OC(=O)Nc1ccc(SC)cc1)c1ccc(OCCO)cc1,0.382,-3.1 (inactive),-0.882 (inactive),0.236 (inactive),-0.162 (inactive),0.929,-0.151,0.495,1.04,0.487,-0.707 (inactive),-0.156,29.1 (active),20.2 (active),4.42 (inactive),1.9 (inactive),0.241,-1.21 (inactive),-0.0499 (inactive),-0.431
NC(=O)N1C(=O)C2C(C1=O)C1C=C(CCCO)C2C(C2CC2)N1Cc1cccc(OC(F)(F)F)c1 (stereo not given),-0.352,-0.458 (inactive),1.35 (inactive),0.522 (inactive),1.62 (inactive),-0.439,-0.182,1.51,1.59,0.393,-0.778 (inactive),-0.195,1.03 (inactive),0.275 (inactive),-0.351 (inactive),0.161 (inactive),-0.898,0.699 (inactive),-0.685 (inactive),-0.738
C[C@@H]1ON(c2ccc(I)cc2)[C@H](c2ccc(OC(=O)OC(C)(C)C)cc2)[C@H]1C(=O)N1C(=O)OC[C@H]1Cc1ccccc1,0.0472,-1.32 (inactive),-0.829 (inactive),-0.415 (inactive),-0.642 (inactive),0.573,-0.0468,0.0475,0.624,0.639,2.67 (inactive),-0.191,0.789 (inactive),-0.474 (inactive),0.546 (inactive),-1.73 (inactive),1.5,-5.57 (inactive),0.237 (inactive),1.39
CC(C)CNC(=O)[C@@]1(C)c2ccccc2C(=O)N(Cc2cc(C(F)(F)F)cc(C(F)(F)F)c2)[C@H]1c1ccc(CO)cc1,-0.445,-3.12 (inactive),0.92 (inactive),0.414 (inactive),-0.578 (inactive),-0.366,-0.0987,-0.918,-0.267,-0.117,0.516 (inactive),-0.101,7.12 (inactive),1.13 (inactive),2.06 (inactive),0.428 (inactive),-0.404,-0.766 (inactive),0.596 (inactive),0.821
